Measurements: PubChem BioAssay AID1159580 (chemical genetic matrix, 2015)
In all, about 5,500 compounds went through this assay and about 2,000 (36%) were called active. Another 18% or so got no clear call; they are omitted. No stated cut-off is given here; in the data, active means normalized growth mostly below about 0.91 (no sharp cut-off); inconclusive means no clear call, values can overlap the other calls; inactive means mostly above about 0.92. The list shows a part of the results.

Test: chemical genetic growth profiling, strain panel (AID 1159580);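 further: tested at 20 µM; growth read once vehicle control cultures reached saturation at 30 °C; 1 = growth at the plate median or of vehicle wells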
Conditions: S. cerevisiae deletion strains, growth OD
[1] = locus YAL013W, strain DEP1, stronger effect = lower value
[2] = locus YBR229C, strain ROT2, stronger effect = lower value
[3] = locus YCL061C, strain MRC1, stronger effect = lower value
[4] = locus YDL101C, strain DUN1, stronger effect = lower value
[5] = locus YDR150W, strain NUM1, stronger effect = lower value
[6] = locus YEL061C, strain CIN8, stronger effect = lower value
[7] = locus YGR078C, strain PAC10, stronger effect = lower value
[8] = locus YGR229C, strain SMI1, stronger effect = lower value
[9] = locus YHR030C, strain SLT2, stronger effect = lower value
[10] = locus YHR087W, strain rtc3, stronger effect = lower value
[11] = locus YJL187C, strain SWE1, stronger effect = lower value
[12] = locus YJR043C, strain POL32, stronger effect = lower value
[13] = locus YJR075W, strain HOC1, stronger effect = lower value
[14] = locus YKL190W, strain CNB1, stronger effect = lower value
[15] = locus YLR039C, strain RIC1, stronger effect = lower value
[16] = locus YLR058C, strain SHM2 (second series), stronger effect = lower value
[17] = locus YLR085C, strain ARP6, stronger effect = lower value
[18] = locus YLR262C, strain YPT6, stronger effect = lower value
[19] = locus YML094W, strain GIM5, stronger effect = lower value
[20] = locus YMR219W, strain ESC1, stronger effect = lower value
[21] = locus YMR263W, strain SAP30, stronger effect = lower value
[22] = locus YMR307W, strain GAS1, stronger effect = lower value
[23] = locus YNL153C, strain GIM3, stronger effect = lower value
[24] = locus YNL298W, strain CLA4 (second series), stronger effect = lower value
[25] = locus YNL322C, strain KRE1, stronger effect = lower value
[26] = locus YNR030W, strain Alg12, stronger effect = lower value
[27] = locus YOL006C, strain TOP1, stronger effect = lower value
[28] = locus YPL055C, strain LGE1, stronger effect = lower value
[29] = locus YPL241C, strain CIN2, stronger effect = lower value
[30] = locus YPR135W, strain CTF4, stronger effect = lower value

Measured: normalized growth

Cc1cscc1S(=O)(=O)c1ccc(Cl)cc1
inactive: [1] 0.991 | [2] 0.969 | [3] 0.97 | [4] 0.966 | [5] 0.929 | [6] 0.98 | [7] 0.958 | [8] 0.981 | [9] 0.821 | [10] 0.974 | [11] 1 | [12] 0.958 | [13] 0.922 | [14] 0.991 | [15] 0.819 | [16] 0.975 | [17] 0.967 | [18] 0.833 | [19] 0.969 | [20] 0.978 | [21] 0.953 | [22] 0.855 | locus YNL128W, strain TEP1, stronger effect = lower value 0.994 | [23] 0.945 | [24] 0.961 | [25] 0.975 | [26] 0.95 | [27] 0.904 | [28] 0.898 | [29] 0.953 | [30] 0.765

Cc1c(S(=O)(=O)c2ccc(Cl)cc2)csc1C(=O)Nc1ccc(N2CCOCC2)c(Cl)c1
active: [13] 1.15 [resistant]
inactive: [1] 0.992 | [2] 1.03 | [3] 1.05 | [4] 1.06 | [5] 1.05 | [6] 1.03 | [7] 1.07 | [9] 1.06 | [10] 0.999 | [11] 1.03 | [12] 1.03 | [14] 0.982 | [15] 0.992 | [16] 0.989 | [17] 0.947 | [18] 1.12 | [19] 0.988 | [20] 1 | [21] 1.03 | [22] 1.03 | [23] 1.06 | [24] 0.999 | [25] 0.991 | [26] 0.995 | [27] 1.03 | [28] 1.05 | [29] 0.984 | [30] 1.13

Cc1c(S(=O)(=O)c2ccc(Cl)cc2)csc1S(=O)(=O)N/N=C\c1c(Cl)cccc1Cl
inactive: [1] 1 | [2] 1.01 | [4] 1.02 | locus YDL134C, strain PPH21, stronger effect = lower value 0.996 | [5] 0.948 | [6] 0.991 | [7] 1.01 | [8] 1 | [9] 1.02 | [10] 0.998 | [12] 1.01 | [13] 1.03 | [14] 1 | [15] 1 | [16] 1.01 | [17] 1.04 | [18] 1 | [19] 0.988 | [20] 1.01 | [21] 0.984 | [22] 1.04 | [23] 1 | [24] 1.03 | [25] 1 | [26] 1.01 | [27] 1.03 | [28] 0.886 | [29] 0.993 | [30] 1
